Results from PubChem BioAssay (NCI).
This is part of a sample that, as a whole, favours compounds with a hit. Of some 79,000 tested, about 15% had one in any assay. The source made the active and inactive calls. Rule as the data show it: active = growth inhibition above about 70%; inactive = the rest.

Key:
[1] = NCI Yeast Anticancer Drug Screen. Data for the rad52 strain (AID 147);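 also: 0% = growth of vehicle-treated control cultures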; details: S. cerevisiae rad52 mutant growth inhibition, stronger effect = higher value
Method in brief: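 Vehicle-treated cultures served as the reference for growth inhibition of compound-exposed yeast bearing a DNA repair mutation.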

[2] = NCI Yeast Anticancer Drug Screen. Data for the wt1 strain (AID 149);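 also: 0% = growth of vehicle-treated wt1 cultures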; details: S. cerevisiae wt1 strain (SPY 50644) growth inhibition, stronger effect = higher value
Method in brief: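 wt1 strain grown with compound or vehicle; inhibition taken from the growth difference.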

[3] = NCI Yeast Anticancer Drug Screen. Data for the rad50 strain (AID 155);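 also: 0% = growth of vehicle-only cultures of the same strain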; details: S. cerevisiae rad50 strain growth inhibition, stronger effect = higher value
Method in brief: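 DNA repair mutant yeast, compound exposure, growth read-out; inhibition is taken relative to vehicle.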

[4] = NCI Yeast Anticancer Drug Screen. Data for the mec2-1 strain (AID 157); details: S. cerevisiae mec2-1 strain, stronger effect = higher value
Method in brief: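 Vehicle-treated cultures served as reference for growth inhibition of compound-exposed mec2-1 yeast.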

[5] = NCI Yeast Anticancer Drug Screen. Data for the rad14 strain (AID 159);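 also: 0% = growth of vehicle-treated control cultures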; details: S. cerevisiae rad14 strain growth inhibition, stronger effect = higher value
Method in brief: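 DNA repair-defective yeast, compound-exposed; % growth inhibition derived by comparison with vehicle-treated controls.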

[6] = NCI Yeast Anticancer Drug Screen. Data for the sgs1 mgt1 strain (AID 161);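 also: 0% = growth of cultures given vehicle only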; details: S. cerevisiae sgs1 mgt1 strain, stronger effect = higher value
Method in brief: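 Test agents were incubated with a DNA-repair-mutant yeast strain. Growth was then read and compared against vehicle-treated controls.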

[7] = NCI Yeast Anticancer Drug Screen. Data for the CLN2oe strain (AID 163);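 also: 0% = growth of vehicle-only control cultures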; details: S. cerevisiae CLN2oe strain, stronger effect = higher value
Method in brief: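 Inhibition relative to vehicle-treated yeast is reported. Cells: strain with genetic alteration in cell-cycle control, grown with compound.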

[8] = NCI Yeast Anticancer Drug Screen. Data for the cln2 rad14 strain (AID 165);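 also: 0% = growth equal to vehicle treated cultures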; details: S. cerevisiae cln2 rad14 strain, stronger effect = higher value
Method in brief: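 Each compound was tested on cln2 rad14 yeast. Inhibition of growth was calculated against vehicle-exposed controls.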

[9] = NCI Yeast Anticancer Drug Screen. Data for the bub3 strain (AID 167); details: S. cerevisiae bub3 mutant strain, stronger effect = higher value
Method in brief: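 In this screen, a yeast mutant lacking normal mitotic checkpoint function is challenged with compound. Relative growth versus vehicle gives the inhibition value.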

[10] = NCI Yeast Anticancer Drug Screen. Data for the wt2 strain (AID 169);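 also: 0% = growth of vehicle-treated yeast cultures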; details: S. cerevisiae wt2 strain growth inhibition, stronger effect = higher value
Method in brief: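 Inhibition of yeast growth was determined after compound treatment, normalised to controls receiving only vehicle.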

[11] = NCI Yeast Anticancer Drug Screen. Data for the mlh1 strain (AID 171);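 also: 0% = growth of vehicle-treated control cultures of the same strain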; details: S. cerevisiae mlh1 strain growth inhibition, stronger effect = higher value
Method in brief: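 Vehicle-normalised growth inhibition of a repair- or checkpoint-altered yeast strain following compound treatment.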

[12] = NCI Yeast Anticancer Drug Screen. Data for the sgs1 strain (AID 173);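 also: 0% = growth of vehicle-only control cultures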; details: S. cerevisiae sgs1 mutant, stronger effect = higher value
Method in brief: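 Screen format: yeast with repair or checkpoint alterations, compound exposure, growth read relative to vehicle.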

[13] = NCI Yeast Anticancer Drug Screen. Data for the mlh1 rad18 strain (AID 175); details: S. cerevisiae mlh1 rad18 strain growth inhibition, stronger effect = higher value
Method in brief: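 Vehicle-treated cultures served as the reference for growth inhibition in a yeast strain carrying DNA damage repair alterations exposed to each compound.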

[14] = NCI Yeast Anticancer Drug Screen. Data for the rad18 strain (AID 177); details: S. cerevisiae rad18 mutant growth inhibition, stronger effect = higher value
Method in brief: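 Test articles were incubated with altered yeast defective in DNA damage repair. Results are given as inhibition of growth versus vehicle.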

[15] = at 5.0 µM (retest, dose inferred, filed as 0.5)
[16] = at 50.0 µM (retest, dose inferred, filed as 5.0)

Measured: growth inhibition

Cc1ccc(S(=O)(=O)N/N=C/C2(c3ccccc3)c3ccccc3-c3ccccc32)cc1
inactive: [1]; at 1.2 µM 41% | [1]; at 3.7 µM 45% | [2]; at 1.2 µM 25% | [2]; at 3.7 µM 13% | [2]; at 11.0 µM 34% | [3]; at 1.2 µM 4% | [3]; at 3.7 µM 36% | [3]; [15] 38% | [3]; at 50.0 µM 29.5% | [4]; at 1.2 µM 25% | [4]; at 3.7 µM 15% | [4]; [15] 22% | [4]; at 11.0 µM 27% | [4]; at 50.0 µM 7.7% | [5]; at 1.2 µM 9% | [5]; at 3.7 µM 9% | [5]; at 11.0 µM 45% | [6]; [15] 31% | [6]; at 50.0 µM 33.8% | [7]; at 1.2 µM 37% | [7]; at 3.7 µM 38% | [8]; [15] 45% | [8]; at 50.0 µM 16.1% | [9]; at 1.2 µM 19% | [9]; at 3.7 µM 9% | [9]; [15] 20% | [9]; at 11.0 µM 54% | [9]; at 50.0 µM 29.1% | [9]; at 100.0 µM 62% | [10]; at 1.2 µM -8% | [10]; at 3.7 µM 18% | [11]; at 1.2 µM 21% | [11]; at 3.7 µM 7% | [11]; at 11.0 µM 30% | [11]; at 33.0 µM 61% | [12]; at 1.2 µM 16% | [12]; at 3.7 µM 15% | [12]; at 11.0 µM 45% | [14]; at 1.2 µM 50% | [14]; at 3.7 µM 52%
active: [1]; at 11.0 µM 79% | [1]; at 33.0 µM 93% | [1]; at 100.0 µM 86% | [2]; at 33.0 µM 87% | [2]; at 100.0 µM 83% | [3]; at 11.0 µM 82% | [3]; at 33.0 µM 90% | [3]; [16] 92% | [3]; at 100.0 µM 77% | [4]; at 33.0 µM 78% | [4]; [16] 93% | [4]; at 100.0 µM 84% | [5]; at 33.0 µM 86% | [5]; at 100.0 µM 86% | [6]; [16] 93% | [7]; at 11.0 µM 80% | [7]; at 33.0 µM 91% | [7]; at 100.0 µM 76% | [8]; [16] 90% | [9]; at 33.0 µM 88% | [9]; [16] 90% | [10]; at 11.0 µM 76% | [10]; at 33.0 µM 91% | [10]; at 100.0 µM 80% | [11]; at 100.0 µM 71% | [12]; at 33.0 µM 82% | [12]; at 100.0 µM 80% | [13]; [15] 79% | [13]; [16] 91% | [13]; at 50.0 µM 70.5% | [14]; at 11.0 µM 80% | [14]; at 33.0 µM 91% | [14]; at 100.0 µM 89%
